Assay [1] is described as follows: qHTS assay for small molecule agonists of the antioxidant response element (ARE) signaling pathway (AID 651741; active = well fitted activation curve with a large enough effect in the signal ratio; the % refers to the signal ratio; note: potency is the fitted concentration of half-maximal effect; for activation: % of control where 0% means no effect). In outline:
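HepG2 ARE-bla reporter cells, 2,000/well; 5 h settle at 37 C/5% CO2; compound pin transfer (23 nL, DMSO); 16 h at 37 C; LiveBLAzer B/G FRET substrate, 2 h RT; fluorescence intensity read.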
On the technique in general: qHTS replaces the single test concentration by a dilution series.

The nature of assay [2]: qHTS assay for small molecule activators of the nuclear factor-kappa B (NF-kB) signaling pathway (AID 651749; active = well fitted activation curve with a large enough effect in the signal ratio; the % refers to the signal ratio; note: % of control where 0% means no effect). To be noted: NF-kB-bla ME-180 cells, beta-lactamase FRET ratio, 16 h; stronger effect = higher value. In outline:
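NF-kB-bla ME-180 cells, 2,000/well; 23 nL compound or DMSO pinned; 16 hr, 37C/5% CO2; beta-lactamase FRET read-out.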

The nature of assay [3]: qHTS assay for environmental chemicals that activate the Aryl hydrocarbon Receptor (AhR) signaling pathway (AID 651777). For activation: % of control where 0% means no effect. Note: nearly all actives have a fitted effect of over 15% in size. Note: potency is the fitted concentration of half-maximal effect. To be noted: 1A2-DRE human hepatoma cells, luciferase, 24 h; activation: stronger effect = higher value. In short, it runs like this:
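AhR activation is scored as a rise in luciferase from a stable DRE–CYP1A2 promoter construct in human hepatoma cells. Treatment lasts 24 hr at 37 C; detection uses One-Glo after 30 min at room temperature.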

In assay [4] the target is Peroxisome proliferator-activated receptor alpha (Homo sapiens) (UniProt Q07869). Kind of assay: qHTS assay for small molecule agonists of the peroxisome proliferator-activated receptor alpha (PPARalpha) signaling pathway (AID 651778). Note: % of control where 0% means no effect. To be noted: PathHunter PPARalpha complementation, chemiluminescence, 6 h; max response: stronger effect = higher value. In short, it runs like this:
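Enzyme-fragment complementation assay in which ligand-bound PPARalpha translocates and forms an active enzyme that generates chemiluminescence. Cells were plated overnight, exposed to compound for 6 hr at 37 C, and then given detection reagent for 60 min at room temperature.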

A short description of assay [5]: qHTS assay for small molecule disruptors of the mitochondrial membrane potential - 1 hr assay (AID 651754; calls by dose curve; note: potency is the fitted concentration of half-maximal effect; nearly all actives have a fitted effect of over 35% in size). In short, it runs like this:
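Read-out: dye fluorescence at 490 nm ex/535 nm em (monomers) and 540 nm ex/590 nm em (aggregates) in HepG2 cells. Compound exposure 1 hr at 37C, followed by 30 min dye loading.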

Assay [6] in a line: qHTS assay for small molecule disruptors of the mitochondrial membrane potential - 5 hr assay (AID 651755; calls by dose curve; note: potency is the fitted concentration of half-maximal effect; nearly all actives have a fitted effect of over 40% in size). To be noted: JC-1-type ratio dye. In outline:
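Read-out: ratiometric Mito-MPS fluorescence, green monomer (ex 490/em 535) vs red mitochondrial aggregate (ex 540/em 590). HepG2 cells treated 5 hr at 37C before 30 min dye loading.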

Assay [7] in a line: qHTS assay for small molecule activators of the p53 signaling pathway (AID 651743; active = well fitted activation curve with a large enough effect in the signal ratio, not every such curve was filed as active; the % refers to the signal ratio; note: % of control where 0% means no effect). The note with it: HCT-116 p53RE-bla, beta-lactamase FRET ratio, 16 h; activation: stronger effect = higher value. In outline: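 Reporter: beta-lactamase driven by p53 response elements, stably integrated in HCT-116 cells. Cells seeded at 4,000/well, 5 h preincubation, compound (DMSO) 16 h at 37 C; B/G FRET substrate 2 h RT; fluorescence intensity read.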

In assay [8] the target is Glucagon-like peptide 1 receptor (Homo sapiens) (UniProt P43220). Kind of assay: qHTS of GLP-1 Receptor Agonists: LOPAC Validation (AID 624148).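 Note: 0% is about no effect; higher luminescence signal means agonism.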 In short, it runs like this: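 HEK293 cells stably co-expressing GLP-1R and a cAMP-responsive luciferase reporter, plated 12 hours before compound, then incubated 4-6 hr at 37 deg C. Luminescence read 12 min after detection reagent.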
Sequence of Glucagon-like peptide 1 receptor (Homo sapiens) (P43220 whole entry, looked up): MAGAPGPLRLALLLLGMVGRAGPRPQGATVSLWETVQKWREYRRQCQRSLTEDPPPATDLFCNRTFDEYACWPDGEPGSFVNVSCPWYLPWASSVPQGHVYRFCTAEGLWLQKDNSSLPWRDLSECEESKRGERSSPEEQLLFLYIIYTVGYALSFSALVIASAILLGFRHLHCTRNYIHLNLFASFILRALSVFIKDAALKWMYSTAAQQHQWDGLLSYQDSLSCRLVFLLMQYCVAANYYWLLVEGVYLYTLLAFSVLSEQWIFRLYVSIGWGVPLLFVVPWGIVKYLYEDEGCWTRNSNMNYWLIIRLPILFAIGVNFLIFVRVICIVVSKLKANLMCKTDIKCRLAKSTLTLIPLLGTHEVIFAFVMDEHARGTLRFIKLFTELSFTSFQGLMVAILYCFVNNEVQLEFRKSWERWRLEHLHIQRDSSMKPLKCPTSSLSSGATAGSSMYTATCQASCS

Assay [9] can be described thus: qHTS of Nrf2 Activators: LOPAC Validation (AID 624149). Note: 0% is about no effect. In outline:
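AREc32_Fluc cells, 1000/well, OPTI-MEM + 5% FBS, o/n 37 deg C 5% CO2; compound pin-transfer, 24 hr 37 deg C; Steady-Glo 30 min RT, luminescence read.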

Assay [10] in a line: HTS Assay for Allosteric Antagonists of the Human D2 Dopamine Receptor: Hit Validation in HTRF (AID 624455). Note: % is set by controls: 0 for no effect and ±100 for the full control effect. In short, it runs like this: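 HTRF read-out; cells stably expressing D1 receptor; hits scored for inhibition of D1-mediated response. Primary screen: calcium flux, force-coupled inducible Hek293 Trex D2 line, antagonism vs EC80 dopamine.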
Assay [11] has as its target Tumor necrosis factor (Homo sapiens) (UniProt P01375). Description: qHTS assay to identify small molecules that stimulate Tumor Necrosis Factor-alpha (TNF-alpha) secretion (AID 651757; active = well fitted curve in the direction sought with a large enough effect in the signal ratio; the % refers to the signal ratio; note: 0% is about no effect). In short, it runs like this:
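THP-1 cells, 3000/well; compound 17 hrs, 37 C; add cryptate/XL665 anti-TNF-alpha antibody pair; 3 hr RT; TR-FRET (HTRF) read of secreted TNF-alpha. Quantitative HTS format.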

A short description of assay [12]: qHTS assay to identify small molecules that stimulate interleukin-8 (IL-8) secretion (AID 651758; active = well fitted activation curve with a large enough effect in the signal ratio; the % refers to the signal ratio; note: potency is the fitted concentration of half-maximal effect; for activation: 0% is about no effect). In short, it runs like this:
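Compounds are added to THP-1 cells (2000 per well) and left 16 hrs at 37 C. A labeled anti-IL-8 antibody pair is then added, and IL-8 secretion is measured by time-resolved FRET after 1-3 hrs at room temperature.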

The target in assay [13] is Nuclear receptor ROR-gamma (Homo sapiens) (UniProt P51449). Kind of assay: qHTS assay for small molecule antagonists of the retinoid-related orphan receptor gamma (ROR-gamma) signaling pathway (AID 651802). Note: nearly all actives have a fitted effect of over 60% in size. Note: potency is the fitted concentration of half-maximal effect. In short, it runs like this:
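Luciferase read-out: ONE-Glo luminescence after 30 min at room temperature, following 16hr doxycycline induction at 37C, 5% CO2 of CHO cells with TET-inducible ROR and RORE-LUC reporter; decreased luminescence = reduced reporter activity.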

Assay [14] in a line: Cytotoxicity counterscreen for NFkB agonists and antagonists (AID 624476).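 Note: cells exposed to compound for 48 hours; % is set by controls: 0 for no effect and ±100 for the full control effect.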 For orientation: A counterscreen serves to expose hits that act by an unwanted route or on another target.
Assay [15] can be described thus: qHTS Assay for Identification of Small Molecule Agonists for NFkB Signaling Pathway. (AID 624478).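 Note: compounds tested together with TNF alpha at its EC50 of 10 pM; 0% is about no effect.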 In outline:
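Read-out: 460/530 nm emission at 405 nm excitation after 2 h LiveBLAzer loading; ME-180 NFkB-bla reporter cells exposed 5 h at 37 C to compounds with 10 pM TNF alpha final.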

A short description of assay [16]: qHTS Assay for Identification of Small Molecule Antagonists for NFkB Signaling Pathway. (AID 624479; calls by dose curve;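 note: pathway stimulated with TNF alpha; % is set by controls: 0 for no effect and ±100 for the full control effect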).
A short description of assay [17]: Cell Proliferation Assay against the TMD8 Cell Line (AID 651645).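 Note: cells exposed to compound for 48 h before reading.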 The note with it: TMD8 DLBCL cell line proliferation/viability; at 46.1 µM (top of the series). In outline: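 500 TMD8 cells/well, RPMI + Glutamax, no phenol red, 5% FBS; cpd added immediately; 48 h, 37C, 5% CO2; CellTiter-Glo, luminescence. Controls: DMSO = 100%, bortezomib 9.2 uM final = 0%.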

The nature of assay [18]: Cell Proliferation Assay against the HBL1 Cell Line (AID 651646).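 Note: cells exposed to compound for 48 h before reading.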 To be noted: HBL1 DLBCL cells; at 46.1 µM (top of the series). In outline: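 HBL1, 500 cells/well, RPMI no phenol red + 5% FBS; cpd pinned, 48 h 37C/5% CO2; CellTiter-Glo, 15 min RT, luminescence. % activity: DMSO = 100%, bortezomib 9.2 uM final = 0%.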
Assay [19] in a line: Cell Proliferation Assay against the TMD8 Cell Line (Caspase readout at 16 hrs) (AID 651712).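 Note: 0% = DMSO and 100% = 9.2 µM bortezomib caspase activation.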 In short, it runs like this:
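Caspase-Glo luminescence after 16 h compound exposure of TMD8 cells, 37 °C, 5% CO2. Medium: RPMI without phenol red, 5% FBS. Normalisation: DMSO = 0%, bortezomib 9.2 uM final = 100%.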

Assay [20] in a line: Cell Proliferation Assay against the TMD8 Cell Line (Caspase readout at 8 hrs) (AID 651713).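 Note: 0% = DMSO and 100% = 9.2 µM bortezomib caspase signal.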 In short, it runs like this:
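Apoptosis readout: caspase 3/7 luminescence (Caspase-Glo), 15 min RT. Cells: TMD8, 500/well, RPMI + 5% FBS, no phenol red. Exposure 8 h, 37C. % activity vs DMSO = 0, bortezomib 9.2 uM final = 100.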

Data on 14 compounds can be found in PubChem BioAssay (NCATS).

Values joined by “and” are separate entries in the source; they are usually repeats but may differ in a detail not shown here. Equal entries are not always repeated. Inconclusive results are not listed. Active and inactive are the calls of the source. Unless noted, calls come from the whole dose curve; as a rule, active = well fitted curve in the direction sought with a large enough effect; inconclusive = small, poorly fitted or top-dose-only effect, or another doubt; inactive = no such curve, though single readings can be large; an effect the other way counts as inactive or inconclusive.

Sequence of Nuclear receptor ROR-gamma (Homo sapiens) (P51449 whole entry, looked up): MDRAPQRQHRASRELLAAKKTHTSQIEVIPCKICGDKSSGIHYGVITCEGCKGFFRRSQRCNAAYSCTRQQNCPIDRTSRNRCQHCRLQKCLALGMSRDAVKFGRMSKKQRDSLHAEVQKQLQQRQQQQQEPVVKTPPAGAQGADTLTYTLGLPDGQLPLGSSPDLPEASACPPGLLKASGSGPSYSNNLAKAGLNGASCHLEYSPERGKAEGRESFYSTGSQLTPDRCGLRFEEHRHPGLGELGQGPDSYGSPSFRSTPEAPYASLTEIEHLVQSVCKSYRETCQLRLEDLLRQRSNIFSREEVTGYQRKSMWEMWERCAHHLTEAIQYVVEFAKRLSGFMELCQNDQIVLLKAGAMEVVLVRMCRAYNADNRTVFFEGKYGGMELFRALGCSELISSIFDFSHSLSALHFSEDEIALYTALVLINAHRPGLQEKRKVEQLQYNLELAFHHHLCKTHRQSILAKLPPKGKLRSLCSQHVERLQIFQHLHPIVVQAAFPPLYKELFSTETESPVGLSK
Sequence of Tumor necrosis factor (Homo sapiens) (P01375 whole entry, looked up): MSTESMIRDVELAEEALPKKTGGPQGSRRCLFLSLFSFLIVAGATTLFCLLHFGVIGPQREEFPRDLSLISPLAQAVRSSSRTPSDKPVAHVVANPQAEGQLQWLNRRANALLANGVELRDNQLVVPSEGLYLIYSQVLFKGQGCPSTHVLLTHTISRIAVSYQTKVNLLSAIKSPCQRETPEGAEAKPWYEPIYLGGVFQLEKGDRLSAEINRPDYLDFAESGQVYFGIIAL
Sequence of Peroxisome proliferator-activated receptor alpha (Homo sapiens) (Q07869 whole entry, looked up, the tested form may be a part): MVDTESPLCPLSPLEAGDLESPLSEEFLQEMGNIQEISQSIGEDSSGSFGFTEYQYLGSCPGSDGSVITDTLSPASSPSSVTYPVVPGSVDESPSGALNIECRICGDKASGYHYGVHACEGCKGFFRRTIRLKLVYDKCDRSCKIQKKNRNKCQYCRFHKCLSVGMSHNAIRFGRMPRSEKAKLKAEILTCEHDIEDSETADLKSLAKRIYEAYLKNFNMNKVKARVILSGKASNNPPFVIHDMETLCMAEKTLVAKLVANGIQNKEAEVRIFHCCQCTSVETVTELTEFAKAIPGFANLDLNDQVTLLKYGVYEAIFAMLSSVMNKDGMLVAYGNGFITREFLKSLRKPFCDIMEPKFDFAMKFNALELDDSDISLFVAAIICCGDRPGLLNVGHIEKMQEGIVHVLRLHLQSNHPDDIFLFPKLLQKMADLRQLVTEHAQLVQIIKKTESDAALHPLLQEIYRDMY

Consider `C[C@H]1C(=O)O[C@@H]2CCN3CC=C(COC(=O)[C@](C)(O)[C@]1(C)O)[C@H]23`, for which, in [1], the Potency result is “inactive”. Moreover, the activation in [2] was 0.569% (inactive); in [3], -2.28% (inactive). Further, the max response in assay [4] is 0.361% (inactive).
With `Oc1ccc(Cl)cc1Cc1cc(Cl)ccc1O`, the Potency in assay [1] was 18.8 µM (active); in [5], 10.6 µM (active); in assay [6], 11.9 µM (active). Moreover, the activation in assay [2] is 2.23% (inactive). In addition, the max response in assay [4] was 4.36% (inactive).
`COP(=O)(OC)C(O)C(Cl)(Cl)Cl` (centres undefined): the Potency in assay [1] is 19.3 µM (active). Also, the activation was 6.58% (inactive) in assay [7], 1.93% (inactive) in assay [2] and 1.53% (inactive) in assay [3]. Moreover, the max response in assay [4] is -2.06% (inactive).
Regarding `CCCCCCCCC(=O)NCc1ccc(O)c(OC)c1`, in assay [2], the activation is -0.791% (inactive). For the same compound, in assay [4], the max response was 1.45% (inactive).
Turning to `COc1ccc(C(=O)N2CCCC2=O)cc1`, the compound was classed as inactive in [8] and in assay [9]. Further, the Potency entry in [10] is “inactive”.
On to `Cc1ccc(N=CN(C)C=Nc2ccc(C)cc2C)c(C)c1`, for which the Potency in assay [1] was 24.3 µM (active). Besides, the activation in assay [7] is 15.6% (inactive).
As for `COP(=O)(OC)OC=C(Cl)Cl`, the Potency in assay [1] was 37.6 µM (active) and 42.2 µM (active) and 30.6 µM (active); in [12] it was 21.1 µM (active) and 66.8 µM (active). For the same compound, the activation is 1.84% (inactive) and 0.182% (inactive) in [2]; 2.56% (inactive) [middle of 4 runs] in [3]. The Potency result in assay [11] and in [13] was “inactive” each time. In addition, the max response in [4] was -1.1% (inactive) [middle of 4 runs].
For the compound `O=C(O)c1nn(Cc2ccc(Cl)cc2Cl)c2ccccc12`, the compound was classed as inactive in assay [8], in assay [9], in assay [14], in assay [15], in [16] and in assay [19]. Also, the call in assay [20] was inactive. The Potency entry in assay [10] was “inactive”. Moreover, in [17], the viability (% of control) was determined as 107%. In [18], the viability, percent of control was determined as 112%.
As to `Nc1c2ccccc2nc2ccccc12`, the Potency in [3] was 31.6 µM (active).
Take `CN(C)C(=S)SC(=S)N(C)C`: the Potency in assay [1] is 24.3 µM (active).
Consider `NC(=O)CN1CCCC1=O`, for which the call in assay [8] and in [9] was inactive. Besides, the Potency result in assay [10] is “inactive”.
As to `CCCCCCCCCCCCCCCC[n+]1ccccc1`, the Potency in assay [1] was 10.6 µM (active); in [13], 1.19 µM (active).
Turning to `CCCCCCCCCCCC[N+](C)(C)CCOc1ccccc1`, the values for the activation in assay [7] and in [3] were 13.3% (inactive) and -2.77% (inactive), respectively. Further, the Potency result in assay [11] and in [12] was “inactive” in each case. The max response in [4] is -0.963% (inactive). Moreover, the Potency in assay [13] is 10.6 µM (active).
For `COC(=O)C1=CCCN(C)C1`, the result in assay [8] and in assay [9] was inactive. The Potency entry in assay [10] was “inactive”.
